Screening results: PubChem BioAssay, several laboratories
JNK3 inh – JNK3 kinase activity inhibitors, primary screen, biochemical, human, purified enzyme; inhibition, % at 8 µM; AID 746, 2007; HTS; actives 0.61% (n = 60,000); in the data active = inhibition above about 17%
Her2 expr inh – inhibitors of Her2 protein expression, primary screen, SKBR-3 cells, AlphaScreen, 66K library; Receptor tyrosine-protein kinase erbB-2 (Homo sapiens), P04626; SKBR-3 HER2 protein level, 18-24 h; stronger effect = lower value; HER2 level % of control, % at 10 µM; actives 0.69% (n = 65,000);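 active = HER2 level under 5% of the carrier-only control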;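 also: lower value means stronger loss of Her2 protein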
M1 antagonist – antagonists of rat M1 muscarinic receptor. Muscarinic acetylcholine receptor M1 (Rattus norvegicus), P08482. CHO-M1 cells, Fluo-4 calcium, ACh EC80 antagonist mode; stronger effect = lower value. B-score at 10 µM. actives 3.4% (n = 64,000);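 active = calcium fluorescence response, raw or row-and-column corrected B-score, differing from the plate sample mean either way at a set confidence level, mostly lower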
FXIa inh mix – FXIa protease inhibitors in compound pools, primary screen, biochemical, 10-compound mixtures. Coagulation factor XI (Homo sapiens), P03951. purified FXIa, fluorogenic substrate, pooled mixtures. inhibition, % at 5 µM. actives 0.19% (n = 62,000). AID 680, 2007;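 also: each value is inhibition by a whole ten-compound pool holding the compound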
M1 ag – M1 muscarinic receptor agonists, primary screen, CHO-M1 cells, Fluo-4 calcium, agonist mode; Muscarinic acetylcholine receptor M1; Fluo-4 calcium fluorescence; stronger effect = higher value; B-score at 10 µM; actives 3% (n = 64,000); AID 626, 2007;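 active = fluorescence rise, raw or as B-score row- and column-corrected plate score, outside the 99.7% band of its plate's samples, either direction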
FXIIa inh mix – human factor XIIa inhibitors, primary screen, biochemical, pooled compound mixtures, fluorogenic substrate; actives 0.2% (n = 62,000); inhibition, % at 5 µM; AID 684, 2007; purified FXIIa; Coagulation factor XII (Homo sapiens), P00748
Large screens that a line does not name were inactive. Sampled rows, rich in hits. Any-hit rate of the full collection: about 6.9%. Rule as the data show it, unless noted: active = inhibition above about 20% (passing the limit was not always enough); inactive = the rest.

Cc1cc(O)c(-c2n[nH]c3c2C(c2cccc(O)c2)N(Cc2cccnc2)C3=O)cc1Cl (stereo not given)	none (no result: M1 antagonist, M1 ag)
Cc1ccc(C)n1-c1ccc(N2CCOCC2)nc1	Her2 expr inh -18.8
NC(=O)c1c(NC(=O)Cc2cccs2)sc2c1CCC2	JNK3 inh 31
O=C(CCCc1ccccc1)N1CCc2ccccc21	none (no result: JNK3 inh)
CC(=O)NC(CC(=O)NCC(c1ccco1)N(C)C)c1ccccc1 (stereo not given)	none (no result: JNK3 inh)
COc1ccc(NC(=O)c2cnc3sccn3c2=O)cc1OC	none
O=C(CN1CCN(C(=O)c2c(F)cccc2F)CC1)Nc1ccccc1F	none
COc1cccc(-c2cc(C(=O)Nc3cc(OC)c(OC)c(OC)c3)no2)c1	M1 ag 2.38
N#Cc1c(-c2ccco2)nc(SCC(=O)Nc2cccc(Cl)c2)[nH]c1=O	JNK3 inh 25
CC(=O)C1=C(C)NC(=O)NC1c1ccccc1 (stereo not given)	none (no result: JNK3 inh)
CC(C)n1nnnc1SCC(=O)NCc1ccco1	FXIa inh mix 22 (no result: M1 antagonist, M1 ag)
O=C(c1ccc(CS(=O)(=O)c2ccccc2)o1)N1CCN(c2ncccn2)CC1	none
CN(C)S(=O)(=O)c1cccc(COC(=O)C2=COCCO2)c1	FXIIa inh mix 21
CC(NC(=O)OC1CCCCC1)N1C(=O)C2C3C=CC(C3)C2C1=O (stereo not given)	none
N#Cc1c(N)nc2c(c1-c1ccco1)CCCCC2	JNK3 inh 32 (no result: Her2 expr inh, FXIa inh mix, FXIIa inh mix)
CCOC(=O)NCC(C#CCN(CC)CC)N(CC)CC (stereo not given)	none
CC(=O)Nc1ccc(N/C=C/C(=O)C(C)(C)C)cc1	FXIa inh mix 21
Oc1[nH]c2ccccc2c1C=Nc1ccc2c(c1)OCO2	JNK3 inh 36
O=C(NS(=O)(=O)c1ccc2c(c1)OCCO2)c1ccccc1	none (no result: JNK3 inh)
Cc1occc1C(=O)NC1CCCCCC1	none
Cc1ccccc1N1C(=O)CC(Sc2nnc(-c3ccccc3)o2)C1=O (stereo not given)	Her2 expr inh -19 (no result: FXIa inh mix, FXIIa inh mix)
N#CC1=C(N)C(C#N)(C#N)[C@H](c2ccoc2)[C@H]2CN(Cc3ccccc3)CC=C12	M1 ag 25.6
COC(=O)CNC(=O)Cc1c(F)cccc1Cl	none
O/N=C1/CCc2nonc2/C1=N/O	none
COc1ccc(N(C)S(=O)(=O)c2cccc(C(=O)Nc3ccc(-n4cnnn4)cc3)c2)cc1	none
CCN(CC)c1ccc2cc(-c3nnc(-c4ccncc4)o3)c(=O)oc2c1	M1 antagonist -15, M1 ag 401 (no result: FXIa inh mix, FXIIa inh mix)
O=C(O)CSCc1ccc(Cl)cc1	FXIIa inh mix 65
NC(=O)c1cnccn1	none (no result: JNK3 inh, M1 antagonist, FXIa inh mix, M1 ag, FXIIa inh mix)
CCn1c(SCC(=O)N2CCCc3ccccc32)nc2c(c1=O)SC(C)C2 (stereo not given)	M1 antagonist 3.3
CCC(=O)Nc1ccc(S(=O)(=O)Nc2cccnc2)cc1	none
COc1ccc(CCC(=O)NCCc2cn3c(C)csc3n2)cc1	none
O=C(c1ccco1)N1CCN(C(c2ccccc2Cl)c2nnnn2Cc2ccco2)CC1 (stereo not given)	M1 ag 11.8
N#CC1=C2SCN(c3ccccc3)CN2C(=O)CC1c1ccccc1Cl (stereo not given)	none
COc1cc2[nH]c(=O)n(CCC(=O)N3CCN(c4cccc(C)c4C)CC3)c(=O)c2cc1OC	Her2 expr inh -23 (no result: JNK3 inh)
CCOC(=O)CCS(=O)(=O)c1nc(-c2ccccc2)cc(C(F)(F)F)n1	Her2 expr inh -8.7
COCCn1c(=S)[nH]c2ncccc2c1=O	FXIa inh mix 38 (no result: M1 antagonist, M1 ag)
CCCCNC(=O)c1nc2ncc(Br)cn2n1	FXIa inh mix 25.3
C(=C\c1ccccc1)/CSc1nnc(-c2cccnc2)o1	none
Cc1cc(C)cc(N(CC(=O)NCc2cccnc2)S(C)(=O)=O)c1	none
O=S1(=O)C=C(Sc2nc3cc(Cl)ccc3o2)c2ccccc21	Her2 expr inh -18
Cc1cc(NC(=O)CS(=O)(=O)c2cn(Cc3cccc(F)c3)c3ccccc23)no1	M1 antagonist 3.6 (no result: JNK3 inh, Her2 expr inh)
Nc1nc(-c2ccccc2)cc(-c2ccccc2O)n1	JNK3 inh 35
COc1cccc(NC(=O)CSc2nc3c(c(-c4ccco4)c2C#N)CCCC3)c1	M1 ag -2.6
COc1ccc(C2/C(=C(\O)c3ccc4c(c3)OCCO4)C(=O)C(=O)N2CCCN(C)C)c(OC)c1 (stereo not given)	none
CC(C)(C)NCCCCOc1ccc(F)cc1	FXIIa inh mix 26
O=S(=O)(CCSc1nc2ccccc2o1)c1nc2ccccc2s1	Her2 expr inh -14
COCC(C)NC(=O)CCS(=O)(=O)c1nc(-c2ccc(OC)cc2)cc(C(F)(F)F)n1 (stereo not given)	Her2 expr inh -19.6
CCC1CCCCN1c1nc2c(c(=O)n(C)c(=O)n2C)n1CCSc1nc2ccccc2o1 (stereo not given)	M1 antagonist -0.712
CCOC(=O)CSc1nc2ccccc2c(=O)n1CCCCCC(=O)NCc1ccco1	JNK3 inh 23
COc1cccc(N2C(=O)C(O)=C(C(C)=O)C2c2ccc(OC)c(OC)c2)c1 (stereo not given)	M1 antagonist 0.567
Cc1cc2nc(NC3=NCN(Cc4cccnc4)CN3)nc(C)c2cc1C	M1 antagonist -3.2
CCOC(=O)CSc1ncnc2c1nnn2-c1ccc(F)cc1	none
CCc1ccc2nc(NC3=NCN(CCOC)CN3)nc(C)c2c1	none
CCc1ccc(N/C(SC)=C(/C#N)C(N)=O)cc1	none (no result: JNK3 inh)
Cc1noc(NS(=O)(=O)c2ccc(NC(=O)CSc3nc4ccccc4s3)cc2)c1C	FXIa inh mix 52
[O-][N+]1=C2CCC/C(=N\O)C2=NC12CCCCC2	none (no result: FXIa inh mix, FXIIa inh mix)
COC(=O)c1sccc1NC(=O)c1ccc(OC)cc1	JNK3 inh 37.5
COc1ccc2c(=O)c3c(=O)n(Cc4ccco4)c(-c4ccc(C)cc4)nc3oc2c1	Her2 expr inh 4.8
CC1=C(C)CS(=O)N(S(=O)(=O)c2ccc(Cl)cc2)C1 (stereo not given)	JNK3 inh 20
O=c1cc(-c2ccccc2)c2ccc(O)c(CN3CCCCC3)c2o1	none
CN(C)S(=O)(=O)c1ccc(N2CCOCC2)nc1	none
CCOC(=O)CS(=O)(=O)c1nc(-c2ccccc2)cc(C(F)(F)F)n1	Her2 expr inh -27.2
Nc1nnnn1/N=C/C(Br)=C/c1ccccc1	Her2 expr inh -20
O=C(OCC(=O)N1CCN(C(=O)c2ccco2)CC1)c1sc2ccccc2c1Cl	none (no result: JNK3 inh)
Oc1[nH]c2ccccc2c1/C=N/c1nccs1	JNK3 inh 27
